Some test systems named below: T-47D breast; BT-549 breast; MDA-MB-435 melanoma; SW-620 colon; MCF7 breast; HCT-116 colon; HCC-2998 colon; KM12 colon.
Holding throughout (experiment): NCI-60 one-dose screen, 48 h (100 = growth as untreated, 0 = no growth, -100 = all killed)
Holding throughout (conditions): 10 µM

SMILES strings stand for the structures. About 83,000 compounds went through this panel and 20% of them were active in at least one assay; those are over-represented in the sample as a whole.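 Treatment: one concentration, 48 hours, 96-well format. Scoring: percent growth, with anything below 10 considered active.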 Unmarked numbers belong to inactive results. The source made the active and inactive calls.

Take `CC(C)(C)OC(=O)CN1CCc2c(sc3ncnc(N/N=C/c4cccc5ccccc45)c23)C1`: the growth with T-47D breast was 26.4%; in the test on BT-549 breast, 64.3%; with MDA-MB-435 melanoma, 27.6%; in the test with SW-620 colon it was 33.9%; in the test on MCF7 breast, -24.5% (active); with HCT-116 colon, 26%. In addition, the growth in the test on HCC-2998 colon was 44.1%; in the test on KM12 colon, 53.1%.

Consider `COc1cc(/C=C/c2cc(/C=C/c3ccc(O)c(OC)c3)nc(N)n2)ccc1O`, for which the growth in the test on T-47D breast is 1.57% (active); in the test on BT-549 breast, -24.4% (active); with MDA-MB-435 melanoma it was -8.12% (active); with SW-620 colon it was 1.86% (active); in the test on MCF7 breast, 7.59% (active); with HCT-116 colon, 0.331% (active). For the same compound, the growth with HCC-2998 colon was 0.932% (active); in the test with KM12 colon, -29.3% (active).

Consider `COc1ccc(-c2nn(-c3cccc(Cl)c3)cc2-c2nc(N)[nH]c(=O)c2C#N)cc1`, for which the growth is 58.7% in the test on T-47D breast; 64% in the test on BT-549 breast; 2.16% (active) in the test on MDA-MB-435 melanoma; 83.2% in the test with SW-620 colon; 51% in the test with MCF7 breast; 58% in the test with HCT-116 colon. The growth was 80.9% with HCC-2998 colon and 56% with KM12 colon.

As to `CCN1C(=O)CC(SC2CC(=O)N(CC)C2=O)C1=O` (stereo not drawn), the growth was 102% with T-47D breast; 101% in the test with BT-549 breast; 104% with MDA-MB-435 melanoma; 108% in the test with SW-620 colon; 103% in the test with MCF7 breast; 104% with HCT-116 colon. Further, the growth was 97.6% in the test with HCC-2998 colon and 104% in the test with KM12 colon.

Regarding `COC(=O)C1(O)NC(=C(C#N)C#N)C(C#N)=C1C(=O)c1ccc(OC)c(OC)c1` (stereo not drawn), the growth in the test on T-47D breast is 98.6%; with BT-549 breast it was 89.1%; in the test with MDA-MB-435 melanoma it was 104%; with SW-620 colon it was 97.9%; in the test on MCF7 breast, 95.4%; with HCT-116 colon, 90.9%. Besides, the growth is 117% in the test with HCC-2998 colon and 105% with KM12 colon.

As to `O=C(CNc1nnc(-c2cccnc2SCc2ccccc2)s1)Nc1nc(Cl)cc(Cl)n1`, the growth with T-47D breast is 79.3%; with BT-549 breast, 100%; in the test with MDA-MB-435 melanoma, 114%; in the test on SW-620 colon, 117%; with MCF7 breast, 89.1%; in the test with HCT-116 colon, 106%. The growth is 122% in the test with HCC-2998 colon and 97.9% in the test with KM12 colon.

As to `Cc1ccc(-c2c3c(N)nc(-c4cccnc4)nc3nc3c2c(C)nn3-c2ccccc2)cc1`, the growth was 81.8% in the test on T-47D breast; 100% in the test on BT-549 breast; 82.7% with MDA-MB-435 melanoma; 102% in the test with SW-620 colon; 87.7% in the test on MCF7 breast; 81.1% with HCT-116 colon. In addition, the growth is 103% with HCC-2998 colon and 97.1% in the test with KM12 colon.

Take `CCOC(=O)c1cc(C(=O)c2cc(OC)c(OC)c(OC)c2)n2ccc(-c3cc[n+](CC(=O)c4cc(OC)c(OC)c(OC)c4)cc3)cc12`: the growth in the test with T-47D breast is 50.1%; in the test with BT-549 breast it was -10.9% (active); with MDA-MB-435 melanoma it was 68.7%; with SW-620 colon, -64.8% (active); with MCF7 breast, -29.3% (active); in the test with HCT-116 colon, -61.2% (active). Moreover, the growth in the test on HCC-2998 colon was 109%; with KM12 colon, 45.3%.

With `CCCc1nc(C(C)(C)O)c(C(=O)O)n1Cc1ccc(-c2ccccc2-c2nn[nH]n2)cc1`, the growth in the test on T-47D breast is 82.1%; with BT-549 breast, 103%; in the test on MDA-MB-435 melanoma, 106%; with SW-620 colon it was 98.6%; in the test on MCF7 breast, 98.9%; with HCT-116 colon, 106%. Besides, the growth in the test on HCC-2998 colon is 110%; in the test on KM12 colon it was 120%.

For the compound `O=c1[nH]c(=O)n(C2C[C@H](O)[C@@H](CO)O2)cc1C(F)(F)F` (stereo partly drawn), the growth with T-47D breast was 95.3%; in the test on BT-549 breast it was 105%; in the test with MDA-MB-435 melanoma, 102%; with SW-620 colon, 114%; with MCF7 breast, 102%; with HCT-116 colon it was 106%. Besides, the growth with HCC-2998 colon is 108%; in the test with KM12 colon, 115%.

As for `COc1cc2c3c(n(C4CCNCC4)c(=O)c2cc1OC)-c1cc2c(cc1C3=O)OCO2`, the growth with T-47D breast was -51.1% (active); in the test with BT-549 breast it was -58% (active); in the test with MDA-MB-435 melanoma, -44.1% (active); with SW-620 colon, -73.2% (active); in the test with MCF7 breast, -53.8% (active); in the test with HCT-116 colon, -60.7% (active). In addition, the growth is -95% (active) in the test on HCC-2998 colon and -79.6% (active) in the test on KM12 colon.

For the compound `CC(=O)C1CCC2C3CC=C4CC(SC(=N)N)CCC4(C)C3CCC12C` (stereo not drawn), the growth is 40.9% in the test on T-47D breast; 76.4% with BT-549 breast; 9.68% (active) with MDA-MB-435 melanoma; -75.2% (active) in the test on SW-620 colon; -2.29% (active) in the test with MCF7 breast; 1.01% (active) in the test with HCT-116 colon. Moreover, the values for the growth with HCC-2998 colon and in the test on KM12 colon were -52.3% (active) and 31.8%, respectively.

`CN1CCN(CCC(=O)Nc2cccc(-n3cc(-c4ccncc4)c(-c4ccc(Cl)c(O)c4)n3)c2)CC1`: the growth is 62.9% with T-47D breast; 56.5% in the test on BT-549 breast; -37.9% (active) in the test with MDA-MB-435 melanoma; 20.9% in the test on SW-620 colon; 13.9% in the test with MCF7 breast; 19.1% in the test with HCT-116 colon. Also, the growth in the test on HCC-2998 colon was 82.2%; in the test on KM12 colon, 31.2%.

Regarding `N#Cc1ccc(C(=O)CSc2nccc(Nc3ccc(C(=O)O)cc3)n2)cc1`, the growth in the test with T-47D breast was 110%; with BT-549 breast, 103%; in the test on MDA-MB-435 melanoma, 104%; in the test on SW-620 colon it was 104%; with MCF7 breast, 91.3%; with HCT-116 colon, 108%. For the same compound, the growth with HCC-2998 colon is 100%; in the test with KM12 colon, 105%.

Take `COC(=O)C1OC1c1cc([N+](=O)[O-])ccc1OC` (stereo not drawn): the growth was 70% in the test on T-47D breast; 107% in the test with BT-549 breast; 107% in the test with MDA-MB-435 melanoma; 107% with SW-620 colon; 89.3% in the test on MCF7 breast; 102% with HCT-116 colon. For the same compound, the results for the growth in the test with HCC-2998 colon and with KM12 colon were 96.1% and 99.3%, respectively.

Consider `CCOC(=O)c1cocc1C(=O)O`, for which the growth with T-47D breast is 104%; in the test with BT-549 breast it was 108%; in the test on MDA-MB-435 melanoma it was 106%; with SW-620 colon, 103%; with MCF7 breast it was 101%; with HCT-116 colon, 103%. The growth with HCC-2998 colon was 103%; in the test with KM12 colon, 104%.

Source of the values: PubChem BioAssay (NCI).
